# Source: PubChem BioAssay AID1159580 (chemical genetic matrix, 2015)
# In all, about 5,500 compounds went through this assay and about 2,000 (36%) were called active. About 18% were inconclusive and are not listed. The list shows a part of the results. Unmarked numbers belong to inactive results. No stated cut-off is given here; in the data, active means normalized growth mostly below about 0.91 (no sharp cut-off); inconclusive means no clear call, values can overlap the other calls; inactive means mostly above about 0.92.
# Assay: chemical genetic growth profiling, strain panel (AID 1159580);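 further: tested at 20 µM; growth read once vehicle control cultures reached saturation at 30 °C; 1 = growth at the plate median or of vehicle wells; lower values mean less growth of the strain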
# Details: growth OD
# [1] = S. cerevisiae deletion strains, locus YAL013W, strain DEP1, hits give low values
# [2] = S. cerevisiae deletion strains, locus YAL040C, strain CLN3, hits give low values
# [3] = S. cerevisiae deletion strains, locus YCL061C, strain MRC1 (second series), hits give low values
# [4] = S. cerevisiae deletion strains, locus YDR150W, strain NUM1, hits give low values
# [5] = S. cerevisiae deletion strains, locus YDR363W, strain ESC2, hits give low values
# [6] = S. cerevisiae deletion strains, locus YER002W, strain NOP16, hits give low values
# [7] = S. cerevisiae deletion strains, locus YJR075W, strain HOC1, hits give low values
# [8] = S. cerevisiae deletion strains, locus YMR307W, strain GAS1, hits give low values
# [9] = S. cerevisiae deletion strains, locus YNL153C, strain GIM3, hits give low values
# [10] = S. cerevisiae deletion strains, locus YNL175C, strain NOP13, hits give low values
# [11] = S. cerevisiae deletion strains, locus YNL197C, strain WHI3, hits give low values
# [12] = S. cerevisiae deletion strains, locus YNL224C, strain SQS1, hits give low values
# [13] = S. cerevisiae deletion strains, locus YOR083W, strain WHI5 (second series), hits give low values
# [14] = S. cerevisiae deletion strains, locus YPL055C, strain LGE1, hits give low values
# [15] = S. cerevisiae deletion strains, locus YPL241C, strain CIN2, hits give low values
# [16] = S. cerevisiae deletion strains, locus YGR078C, strain PAC10, hits give low values
# [17] = S. cerevisiae deletion strains, locus YNL322C, strain KRE1, hits give low values
# [18] = S. cerevisiae deletion strains, locus YBR229C, strain ROT2, hits give low values
# [19] = S. cerevisiae deletion strains, locus YCL061C, strain MRC1, hits give low values
# [20] = S. cerevisiae deletion strains, locus YDL101C, strain DUN1, hits give low values
# [21] = S. cerevisiae deletion strains, locus YDL134C, strain PPH21, hits give low values
# [22] = S. cerevisiae deletion strains, locus YEL061C, strain CIN8, hits give low values
# [23] = S. cerevisiae deletion strains, locus YHR030C, strain SLT2, hits give low values
# [24] = S. cerevisiae deletion strains, locus YHR087W, strain rtc3, hits give low values
# [25] = S. cerevisiae deletion strains, locus YJR043C, strain POL32, hits give low values
# [26] = S. cerevisiae deletion strains, locus YKL190W, strain CNB1, hits give low values
# [27] = S. cerevisiae deletion strains, locus YLR039C, strain RIC1, hits give low values
# [28] = S. cerevisiae deletion strains, locus YLR058C, strain SHM2 (second series), hits give low values
# [29] = S. cerevisiae deletion strains, locus YLR085C, strain ARP6, hits give low values
# [30] = S. cerevisiae deletion strains, locus YLR262C, strain YPT6, hits give low values
# [31] = S. cerevisiae deletion strains, locus YML094W, strain GIM5, hits give low values
# [32] = S. cerevisiae deletion strains, locus YMR219W, strain ESC1, hits give low values
# [33] = S. cerevisiae deletion strains, locus YMR263W, strain SAP30, hits give low values
# [34] = S. cerevisiae deletion strains, locus YNL298W, strain CLA4 (second series), hits give low values
# [35] = S. cerevisiae deletion strains, locus YNR030W, strain Alg12, hits give low values
# [36] = S. cerevisiae deletion strains, locus YPR135W, strain CTF4, hits give low values
# [37] = S. cerevisiae strains, strain wild type, hits give low values
smiles,measurement,setting,value
COC1(C2=NCCN2)COc2ccccc2O1 (stereo not drawn),normalized growth,[1],1
same,normalized growth,[2],1.01
same,normalized growth,[3],1.01
same,normalized growth,[4],1.02
same,normalized growth,[5],0.995
same,normalized growth,[6],1
same,normalized growth,[7],1.01
same,normalized growth,[8],0.998
same,normalized growth,"S. cerevisiae deletion strains, locus YNL128W, strain TEP1, hits give low values",0.995
same,normalized growth,[9],1.03
same,normalized growth,[10],1
same,normalized growth,[11],1.01
same,normalized growth,[12],1.01
same,normalized growth,[13],1.02
same,normalized growth,[14],0.996
same,normalized growth,[15],1.01
Nn1nnc2ccccc21,normalized growth,[1],1.01
same,normalized growth,[2],1.02
same,normalized growth,[3],1.01
same,normalized growth,[5],1
same,normalized growth,[6],1.01
same,normalized growth,[16],1.01
same,normalized growth,[10],0.991
same,normalized growth,[11],1.01
same,normalized growth,[12],0.998
same,normalized growth,[17],1.02
same,normalized growth,[13],0.998
same,normalized growth,[14],1.02
FC(F)(F)c1cc(NC2=NCCN=C(Nc3cc(C(F)(F)F)cc(C(F)(F)F)c3)SS2)cc(C(F)(F)F)c1,normalized growth,[1],1.01
same,normalized growth,[18],1.01
same,normalized growth,[19],0.997
same,normalized growth,[20],0.993
same,normalized growth,[21],0.999
same,normalized growth,[4],1.04
same,normalized growth,[22],1
same,normalized growth,[16],1
same,normalized growth,[23],0.952
same,normalized growth,[24],0.997
same,normalized growth,[25],0.993
same,normalized growth,[7],0.989
same,normalized growth,[26],1.01
same,normalized growth,[27],0.977
same,normalized growth,[28],1.01
same,normalized growth,[29],0.978
same,normalized growth,[30],0.979
same,normalized growth,[31],0.975
same,normalized growth,[32],1
same,normalized growth,[33],1.02
same,normalized growth,[8],0.916
same,normalized growth,[9],1.02
same,normalized growth,[34],1.01
same,normalized growth,[17],1
same,normalized growth,[35],0.988
same,normalized growth,[14],1.05
same,normalized growth,[15],0.99
same,normalized growth,[36],0.95
same,normalized growth,[37],1.01
N#CCCNc1cc(C(F)(F)F)cc(C(F)(F)F)c1,normalized growth,[1],0.98
same,normalized growth,[18],0.985
same,normalized growth,[19],0.96
same,normalized growth,[20],0.986
same,normalized growth,[21],0.99
same,normalized growth,[4],0.96
same,normalized growth,[22],0.975
same,normalized growth,[16],0.947
same,normalized growth,"S. cerevisiae deletion strains, locus YGR229C, strain SMI1, hits give low values",0.981
same,normalized growth,[23],0.867
same,normalized growth,[24],0.989
same,normalized growth,"S. cerevisiae deletion strains, locus YJL187C, strain SWE1, hits give low values",0.986
same,normalized growth,[25],0.97
same,normalized growth,[7],0.883 (active)
same,normalized growth,[26],0.981
same,normalized growth,[27],0.848
same,normalized growth,[28],1.01
same,normalized growth,[29],0.837
same,normalized growth,[30],0.844
same,normalized growth,[31],0.918
same,normalized growth,[32],0.987
same,normalized growth,[33],0.991
same,normalized growth,[8],0.903
same,normalized growth,[9],0.96
same,normalized growth,[34],0.954
same,normalized growth,[17],0.957
same,normalized growth,[35],0.902
same,normalized growth,[14],0.893
same,normalized growth,[15],0.947
same,normalized growth,[36],0.801
same,normalized growth,[37],0.991
